Consider 39 targets from the supplement of paper PMC10849652.

The full data set covers some 8,800 targets. This sample favours those with a hit. About 0.5% of all pairs of compound and target were hits.

Chain of UniProt P49916 (P49916 whole entry, looked up): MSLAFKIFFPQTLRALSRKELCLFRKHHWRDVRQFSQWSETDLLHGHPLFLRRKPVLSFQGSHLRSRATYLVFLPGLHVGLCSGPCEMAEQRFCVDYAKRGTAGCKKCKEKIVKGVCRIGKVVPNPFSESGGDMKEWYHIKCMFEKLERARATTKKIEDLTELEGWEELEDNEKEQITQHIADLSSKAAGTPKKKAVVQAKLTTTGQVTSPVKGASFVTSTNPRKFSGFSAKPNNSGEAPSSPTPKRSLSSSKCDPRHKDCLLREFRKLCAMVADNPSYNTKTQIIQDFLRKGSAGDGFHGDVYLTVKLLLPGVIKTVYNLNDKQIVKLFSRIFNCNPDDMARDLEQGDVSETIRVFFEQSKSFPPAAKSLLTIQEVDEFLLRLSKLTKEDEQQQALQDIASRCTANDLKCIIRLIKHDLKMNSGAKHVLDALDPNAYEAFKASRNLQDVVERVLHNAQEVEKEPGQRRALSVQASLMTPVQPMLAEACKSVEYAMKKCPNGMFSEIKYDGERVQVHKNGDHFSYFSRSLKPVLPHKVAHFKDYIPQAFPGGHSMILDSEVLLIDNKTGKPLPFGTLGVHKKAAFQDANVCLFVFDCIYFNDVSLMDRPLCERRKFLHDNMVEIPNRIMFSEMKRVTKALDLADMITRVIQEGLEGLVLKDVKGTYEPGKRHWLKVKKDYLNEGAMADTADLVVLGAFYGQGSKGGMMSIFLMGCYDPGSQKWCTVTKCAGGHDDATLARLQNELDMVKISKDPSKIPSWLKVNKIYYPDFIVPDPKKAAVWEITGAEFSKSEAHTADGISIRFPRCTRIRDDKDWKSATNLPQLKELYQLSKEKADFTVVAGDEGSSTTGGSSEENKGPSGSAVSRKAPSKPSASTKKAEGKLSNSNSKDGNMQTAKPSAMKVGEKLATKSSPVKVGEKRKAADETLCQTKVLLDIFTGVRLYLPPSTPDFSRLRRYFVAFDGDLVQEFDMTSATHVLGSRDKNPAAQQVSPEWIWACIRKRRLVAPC
Chain of UniProt Q00013 (Q00013 whole entry, looked up): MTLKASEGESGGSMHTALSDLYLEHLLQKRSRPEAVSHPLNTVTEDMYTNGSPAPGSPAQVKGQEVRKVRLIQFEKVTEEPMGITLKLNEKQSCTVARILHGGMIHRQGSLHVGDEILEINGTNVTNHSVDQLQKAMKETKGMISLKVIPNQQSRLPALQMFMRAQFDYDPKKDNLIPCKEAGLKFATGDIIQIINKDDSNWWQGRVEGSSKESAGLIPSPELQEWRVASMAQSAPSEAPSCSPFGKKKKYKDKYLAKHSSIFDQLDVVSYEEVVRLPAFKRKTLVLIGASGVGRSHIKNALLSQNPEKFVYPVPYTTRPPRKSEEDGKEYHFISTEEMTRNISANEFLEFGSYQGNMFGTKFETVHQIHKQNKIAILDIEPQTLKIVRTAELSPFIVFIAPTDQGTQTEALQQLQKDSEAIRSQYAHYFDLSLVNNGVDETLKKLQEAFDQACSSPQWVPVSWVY
Chain of UniProt Q15013 (Q15013 whole entry, looked up): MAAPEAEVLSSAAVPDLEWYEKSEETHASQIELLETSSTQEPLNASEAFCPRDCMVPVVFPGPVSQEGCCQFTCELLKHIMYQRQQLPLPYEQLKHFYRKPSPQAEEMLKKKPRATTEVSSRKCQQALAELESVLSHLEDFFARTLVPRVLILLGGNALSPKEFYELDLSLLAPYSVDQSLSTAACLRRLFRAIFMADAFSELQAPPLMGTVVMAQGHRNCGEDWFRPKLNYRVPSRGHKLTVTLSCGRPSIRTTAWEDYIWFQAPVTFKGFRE
Chain of UniProt P36507 (P36507 whole entry, looked up): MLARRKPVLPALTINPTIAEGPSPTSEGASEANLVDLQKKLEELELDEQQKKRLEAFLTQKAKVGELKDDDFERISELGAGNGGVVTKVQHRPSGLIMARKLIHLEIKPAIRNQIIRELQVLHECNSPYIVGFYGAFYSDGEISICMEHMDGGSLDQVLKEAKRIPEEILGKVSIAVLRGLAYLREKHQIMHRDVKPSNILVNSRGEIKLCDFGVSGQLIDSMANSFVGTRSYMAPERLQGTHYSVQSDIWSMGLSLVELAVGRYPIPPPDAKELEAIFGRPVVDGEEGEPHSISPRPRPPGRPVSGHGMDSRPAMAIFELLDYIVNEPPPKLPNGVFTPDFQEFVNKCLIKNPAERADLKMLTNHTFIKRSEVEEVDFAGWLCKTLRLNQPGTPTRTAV
Chain of UniProt Q9NVC6 (Q9NVC6 whole entry, looked up): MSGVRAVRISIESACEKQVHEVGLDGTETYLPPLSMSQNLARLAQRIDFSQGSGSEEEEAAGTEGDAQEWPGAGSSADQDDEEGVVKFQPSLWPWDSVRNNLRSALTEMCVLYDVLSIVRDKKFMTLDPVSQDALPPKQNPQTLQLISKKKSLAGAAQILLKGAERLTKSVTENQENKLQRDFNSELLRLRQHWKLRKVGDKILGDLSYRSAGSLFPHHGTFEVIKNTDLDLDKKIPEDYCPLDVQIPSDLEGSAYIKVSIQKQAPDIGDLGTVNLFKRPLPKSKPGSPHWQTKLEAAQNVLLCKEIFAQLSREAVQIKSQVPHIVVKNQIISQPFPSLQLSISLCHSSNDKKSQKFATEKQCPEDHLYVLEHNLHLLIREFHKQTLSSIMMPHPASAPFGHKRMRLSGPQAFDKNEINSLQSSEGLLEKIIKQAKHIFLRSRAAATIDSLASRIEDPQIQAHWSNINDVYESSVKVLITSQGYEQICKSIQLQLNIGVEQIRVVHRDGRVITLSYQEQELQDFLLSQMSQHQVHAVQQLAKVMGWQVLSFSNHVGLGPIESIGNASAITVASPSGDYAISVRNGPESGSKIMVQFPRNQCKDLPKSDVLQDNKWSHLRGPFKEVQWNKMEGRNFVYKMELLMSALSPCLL
Chain of UniProt Q9H9A6 (Q9H9A6 whole entry, looked up): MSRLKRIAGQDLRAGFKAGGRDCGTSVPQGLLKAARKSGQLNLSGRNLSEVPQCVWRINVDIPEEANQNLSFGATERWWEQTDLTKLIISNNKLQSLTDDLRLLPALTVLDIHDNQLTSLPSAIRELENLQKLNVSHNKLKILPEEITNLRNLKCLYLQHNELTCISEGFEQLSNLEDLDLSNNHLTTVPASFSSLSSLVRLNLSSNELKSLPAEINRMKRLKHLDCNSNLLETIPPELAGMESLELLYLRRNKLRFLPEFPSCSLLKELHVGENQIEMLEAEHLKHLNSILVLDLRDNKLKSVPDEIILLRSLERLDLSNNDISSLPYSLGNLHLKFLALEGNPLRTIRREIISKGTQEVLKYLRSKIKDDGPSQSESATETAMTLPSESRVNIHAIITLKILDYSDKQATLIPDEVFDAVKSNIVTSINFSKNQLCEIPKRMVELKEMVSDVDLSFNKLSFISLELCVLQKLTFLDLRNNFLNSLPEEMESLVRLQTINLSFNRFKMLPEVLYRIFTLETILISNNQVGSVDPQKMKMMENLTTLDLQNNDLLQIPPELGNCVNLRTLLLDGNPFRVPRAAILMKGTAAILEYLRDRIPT
Chain of UniProt O00629 (O00629 whole entry, looked up): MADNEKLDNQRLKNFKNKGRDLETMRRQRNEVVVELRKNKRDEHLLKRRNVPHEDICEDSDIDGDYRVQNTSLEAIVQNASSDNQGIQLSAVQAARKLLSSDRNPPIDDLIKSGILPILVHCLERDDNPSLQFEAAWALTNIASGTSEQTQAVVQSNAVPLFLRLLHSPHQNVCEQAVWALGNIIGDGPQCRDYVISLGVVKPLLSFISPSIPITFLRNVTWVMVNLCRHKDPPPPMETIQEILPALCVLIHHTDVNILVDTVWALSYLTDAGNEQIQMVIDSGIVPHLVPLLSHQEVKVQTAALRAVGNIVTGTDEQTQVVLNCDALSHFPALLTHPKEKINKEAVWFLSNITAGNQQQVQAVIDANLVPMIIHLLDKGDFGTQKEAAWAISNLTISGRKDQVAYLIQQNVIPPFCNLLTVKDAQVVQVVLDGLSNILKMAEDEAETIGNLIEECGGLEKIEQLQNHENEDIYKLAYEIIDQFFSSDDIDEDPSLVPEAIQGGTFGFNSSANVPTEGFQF
Chain of UniProt Q9NZB8 (Q9NZB8 whole entry, looked up): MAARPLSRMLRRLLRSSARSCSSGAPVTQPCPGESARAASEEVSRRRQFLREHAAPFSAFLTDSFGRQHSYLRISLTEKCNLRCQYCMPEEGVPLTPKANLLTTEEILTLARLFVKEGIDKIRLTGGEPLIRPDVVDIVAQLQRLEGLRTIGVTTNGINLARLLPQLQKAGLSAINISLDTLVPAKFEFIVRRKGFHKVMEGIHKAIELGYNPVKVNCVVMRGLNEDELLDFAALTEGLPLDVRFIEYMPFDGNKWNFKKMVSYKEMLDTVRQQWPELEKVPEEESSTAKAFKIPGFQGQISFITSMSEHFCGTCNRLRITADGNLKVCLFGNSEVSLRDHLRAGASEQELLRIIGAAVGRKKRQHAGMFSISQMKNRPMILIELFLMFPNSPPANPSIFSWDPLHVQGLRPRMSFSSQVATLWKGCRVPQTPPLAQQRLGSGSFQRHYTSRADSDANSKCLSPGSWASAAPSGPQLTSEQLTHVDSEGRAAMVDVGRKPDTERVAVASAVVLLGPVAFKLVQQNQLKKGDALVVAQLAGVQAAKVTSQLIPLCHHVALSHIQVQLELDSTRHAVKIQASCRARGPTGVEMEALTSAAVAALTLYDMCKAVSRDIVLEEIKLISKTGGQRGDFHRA
Chain of UniProt P10620 (P10620 whole entry, looked up): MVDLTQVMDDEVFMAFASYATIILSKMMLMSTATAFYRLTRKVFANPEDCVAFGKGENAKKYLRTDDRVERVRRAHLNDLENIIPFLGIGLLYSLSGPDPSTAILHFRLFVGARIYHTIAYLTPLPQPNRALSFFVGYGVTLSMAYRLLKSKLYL
Chain of UniProt Q9H8H3 (Q9H8H3 whole entry, looked up): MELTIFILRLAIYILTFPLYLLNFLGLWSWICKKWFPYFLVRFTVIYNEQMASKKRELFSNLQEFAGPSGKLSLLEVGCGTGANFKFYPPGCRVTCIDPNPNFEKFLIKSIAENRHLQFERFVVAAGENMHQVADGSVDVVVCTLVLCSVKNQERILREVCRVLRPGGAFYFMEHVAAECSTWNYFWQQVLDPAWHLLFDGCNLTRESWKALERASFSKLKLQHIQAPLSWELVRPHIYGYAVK

Compound in the assay: Cc1cc(Nc2cc(CN3CCOCC3)c3nc(C)c(Cc4ccc(Cl)cc4F)n3n2)n[nH]1 [gandotinib]
The assay is described as follows: log2 fold change, soluble protein after heating vs DMSO (PISA); higher = thermal stabilisation; K562 lysate, 10 uM; active = over 0.2 and 3.5 SD of the protein, either way, in both replicates (recomputed). In a few lines:
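Quantification was by TMTpro 16plex LC-MS/MS with equalised channel sums, applied to the supernatant after 21,000xg for 90 min. Samples were crude K562 extract at 1 mg/mL protein in PBS pH 7.4 with 1 mM MgCl2, treated with 10 μM compound for 30 min, heated for 3 min across 48°C-58°C, pooled and brought to 0.5% NP-40 at 4°C. Values are log-two fold changes in thermal stability relative to solvent controls, from duplicates.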
For the target LARS2 (UniProt Q15031), the log2 fold change is -0.2 (inactive).

As to LYSMD3 (UniProt Q7Z3D4), the log2 fold change is 0.307 (inactive).

As for MARK3 (UniProt P27448), the log2 fold change was -0.089 (inactive).

Turning to MAP2K2 (UniProt P36507), the log2 fold change is -0.065 (inactive).

For MAD2L1BP isoform 3 (UniProt Q15013), the log2 fold change is -0.009 (inactive).

Turning to MOCS1 isoform 8 (UniProt Q9NZB8), the log2 fold change was 0.012 (inactive).

On to LRRC40 (UniProt Q9H9A6), for which the log2 fold change is -0.088 (inactive).

MPZL1 (UniProt O95297): the log2 fold change was -0.009 (inactive).

In the case of MON2 isoform 5 (UniProt Q7Z3U7), the log2 fold change is -0.031 (inactive).

Regarding LLGL1 (UniProt Q15334), the log2 fold change was -0.011 (inactive).

MRPL10 isoform 2 (UniProt Q7Z7H8): the log2 fold change is -0.037 (inactive).

In the case of LIMS1 isoform 3 (UniProt P48059), the log2 fold change was 0.008 (inactive).

MED12 isoform 2 (UniProt Q93074): the log2 fold change was -0.072 (inactive).

For the target METTL7A (UniProt Q9H8H3), the log2 fold change is 0.226 (inactive).

For MED17 (UniProt Q9NVC6), the log2 fold change was -0.037 (inactive).

On to LSM8 (UniProt O95777), for which the log2 fold change was 0.007 (inactive).

Turning to MFF isoform 2 (UniProt Q9GZY8), the log2 fold change was 0.106 (inactive).

Regarding LARS (UniProt Q9P2J5), the log2 fold change is -0.081 (inactive).

With MAPK9 (UniProt P45984), the log2 fold change was 0.035 (inactive).

For MED13L (UniProt Q71F56), the log2 fold change is -0.005 (inactive).

Regarding MACROD1 (UniProt Q9BQ69), the log2 fold change is -0.017 (inactive).

MRPL46 (UniProt Q9H2W6): the log2 fold change is -0.09 (inactive).

Take MGST1 (UniProt P10620): the log2 fold change is -0.025 (inactive).

Consider MGAT5 (UniProt Q09328), for which the log2 fold change is -0.106 (inactive).

Turning to MAT2B (UniProt Q9NZL9), the log2 fold change was -0.02 (inactive).

As to MCMBP (UniProt Q9BTE3), the log2 fold change is -0.083 (inactive).

As for MICB, A0A140T979, the log2 fold change is 0.011 (inactive).

For the target LSS (UniProt P48449), the log2 fold change was 0.028 (inactive).

Take MORF4L1 isoform 2 (UniProt Q9UBU8): the log2 fold change was 0.037 (inactive).

Regarding MAPKAPK3 (UniProt Q16644), the log2 fold change was -0.044 (inactive).

Turning to KPNA4 (UniProt O00629), the log2 fold change was 0.089 (inactive).

With LIG3 (UniProt P49916), the log2 fold change is -0.05 (inactive).

On to MAP4 (UniProt E7EVA0), for which the log2 fold change is 0.007 (inactive).

As for MLST8 (UniProt Q9BVC4), the log2 fold change is -0.055 (inactive).

As for LSG1 (UniProt Q9H089), the log2 fold change is 0.037 (inactive).

Consider MPP1 (UniProt Q00013), for which the log2 fold change was -0.008 (inactive).

As for LRWD1 (UniProt Q9UFC0), the log2 fold change is -0.102 (inactive).

Turning to MBD2 (UniProt Q9UBB5), the log2 fold change is -0.004 (inactive).

In the case of MCU (UniProt Q8NE86), the log2 fold change is -0.311 (active).
